Assay results published in ChEMBL document CHEMBL4513216, “Probing the Open Global Health Chemical Diversity Library for Multistage-Active Starting Points for Next-Generation Antimalarials” (ACS Infect Dis, 2020).
The campaign covered roughly 69,000 compounds. About 8,600 (12%) showed an effect of 50% or more. The full list was thinned out, with strong results kept by preference.

System: Plasmodium berghei
Assay: Screen against P. berghei liver stage (PbLuc), transformed with Luciferase, at 10uM
Assay type: functional, HepG2
Conditions: tested at 10 uM

Row | Structure (SMILES) | INHIBITION [%]
1 | CN(Cc1ccco1)[C@@H]1CN(CC2CCOCC2)C[C@@H]2CCCO[C@@H]21 | 38.1
2 | CCc1nc(C2CCCN2C(=O)CCc2c(C)noc2Cl)no1 (stereo not drawn) | 1.78
3 | CC(C)CN(C)c1ccc(C(=O)N2CCCC2c2cnn(C)c2)cn1 (stereo not drawn) | 52.1
4 | CCOc1ccc(C#N)cc1NCC(=O)NC(=O)NC | 2.3
5 | O=C(c1cccnc1)N1CCSCC1 | 35.7
6 | CN1CCN(S(=O)(=O)c2ccccc2)Cc2cccnc21 | 14.9
7 | Cn1ccc(C(=O)N2C[C@@H]3CN(CC4CC4)CCO[C@@H]3C2)n1 | 27.5
8 | COCCS(=O)(=O)NC(C)c1ccccc1Br (stereo not drawn) | 4.34
9 | Cc1ccccc1CC(C)(C)NC(=O)CCOc1cccc(C(N)=O)c1 | 69.7
10 | c1ccc(CN2CCCn3nnc(CNc4ncccn4)c3C2)nc1 | -18.4
11 | Cc1ccc(CN(C)C(=O)CN2CCCC(Cn3cncn3)C2)o1 (stereo not drawn) | 15.6
12 | NC(=O)CCC1CCCN(c2ccc3ccc(F)cc3n2)C1 (stereo not drawn) | -65.4
13 | COc1cccc(OCC(=O)N2CCC3(CC2)[C@H](O)C[C@@H]3OC)c1 | -14.1
14 | COCc1nc(C(=O)N2CCCC2c2cccs2)cs1 (stereo not drawn) | 42
15 | CC(Cc1ccccc1F)NC(=O)CCC1=NC(=C2N=CN=N2)NO1 (stereo not drawn) | 60.4
16 | CCCN(CCC)Cc1nnsc1Cl | 10.8
17 | Cc1ccc(C2CCCN(C(=O)c3cnn(C)c3)C2)nc1 (stereo not drawn) | 3.91
18 | COc1ccc2c(ccn2CCC(=O)NCCCC(=O)O)c1 | 24.7
19 | CC(=O)N1CCC1c1cc(N2CCSCC2)nc(C)n1 (stereo not drawn) | 29.5
20 | CCc1nc(CC)n(CC(=O)NCc2ccccc2C)n1 | 37.6
21 | CCOC1CCCN(C(=O)c2nn(-c3ccccc3F)cc2O)C1 (stereo not drawn) | 11.2
22 | NC1(C(=O)NCC2CCCN(Cc3cccc4nonc34)C2)CCC1 (stereo not drawn) | 62.8
23 | CCN(CC)S(=O)(=O)c1cnccc1N1CCN(C(C)C)CC1 | -26.8
24 | Cc1cc(C2CCCN2Cc2ccc(S(=O)(=O)N3CCCC3)o2)on1 (stereo not drawn) | 19.2
25 | COCCN1CCC(CNc2cnc3ccccc3n2)CC1 | 46.1

Row | Structure (SMILES) | INHIBITION [%]
26 | CN1CCCC(c2cccc(CCC(=O)NCC3(C)COC3)n2)C1 (stereo not drawn) | 13
27 | Cn1ccnc1CN1CCC2(CC1)Cc1ccccc1CNC2=O | 23.6
28 | CCC(O)CN(Cc1ccccc1)S(=O)(=O)c1cnc(C)s1 (stereo not drawn) | 52.6
29 | Cc1ccc(-c2snnc2C(=O)NCCCO)cc1 | -19.7
30 | Cc1cc(N(C)CCOc2ccccc2F)nc(N)n1 | 65.7
31 | COc1ccc(OCCN2CCCN(Cc3noc(C)n3)CC2)cc1 | 4.52
32 | CN1CCC2(COCCN(Cc3cccc(C#N)c3)C2)C1 (stereo not drawn) | 89.6
33 | CN1CCC2(CCN(Cc3nccs3)CC2)C1=O | 7.15
34 | CCCS(=O)(=O)N1C[C@@H]2CN(Cc3cccs3)CCO[C@@H]2C1 | -2.46
35 | c1ccc(N2CCOC(Cc3cccnc3)C2)cc1 (stereo not drawn) | -33.4
36 | N#Cc1cccc(N2CCOC3(CNCCOC3)C2)n1 (stereo not drawn) | 32.7
37 | Cc1cccc(C(=O)N2CCCC[C@]3(C)NC(=O)CCC[C@H]23)n1 | 31.6
38 | Cc1cccc(COc2ccc(C(C)N)cc2)c1 (stereo not drawn) | 83
39 | Cc1cc(CNCC2(O)CCOCC2)ccc1Br | 54.4
40 | Cc1nn(C)cc1NC(=O)CN1CCC(Oc2cnccn2)CC1 | -2.09
41 | CN1C[C@@H](N)C[C@H]1C(=O)N1CCC(CCCc2ccccc2)CC1 | 55.9
42 | O=C1NC2(CCN(Cc3cccnc3)CC2)CC1c1cccnc1 (stereo not drawn) | -12.1
43 | CN1CCN(CCCN(C)S(=O)(=O)C2CCCCC2)CC1 | 43.2
44 | COc1ccccc1OC1(C(=O)O)CCN(c2ncnc(C)c2C)CC1 | 55.4
45 | CSc1c(CC(=O)O)n(C)c2ccccc12 | -9.98
46 | CC(C)[C@H](NS(C)(=O)=O)C(=O)NCc1cc(-c2ccco2)n[nH]1 | 23.4
47 | CC(C(=O)NCc1ccc(N2CCCC2)nc1)n1cncn1 (stereo not drawn) | 21.6
48 | Cc1cccc(CN2Cc3[nH]nc(COCC4CC4)c3C2)n1 | 48.2
49 | CC(=O)NCc1nnn2c1CN(c1ncc(C)cn1)CCC2 | 21.3
50 | Cc1ccccc1N1CCCN(c2ccncn2)CC1 | 80.7

Row | Structure (SMILES) | INHIBITION [%]
51 | COc1ccccc1OCCCN(C)c1cc(C)nc(N)n1 | 61.2
52 | COC(=O)CC1CCN(C(=O)c2ccc(C)cc2)CC1 | 28.7
53 | Cc1cc(C)n(CC(C)Nc2nc(-c3ccncc3)nc3c2CNC3)n1 (stereo not drawn) | 49.2
54 | Cc1n[nH]cc1CNCC(O)c1ccc(F)c(F)c1 (stereo not drawn) | 1.24
55 | Cc1noc([C@@H]2CC[C@@H]3[C@@H](CCN3S(C)(=O)=O)O2)n1 | -10.3
56 | CCOC(=O)CNC(=O)c1cc2n(n1)CCCO2 | -0.996
57 | O=C1CC(c2ccccc2)C2(CCN(Cc3ccncc3)CC2)N1 (stereo not drawn) | 8.64
58 | CCC(CC)C(O)CNC(=O)Cc1c[nH]c2ncccc12 (stereo not drawn) | 2.38
59 | CCc1ccc(C(=O)NC2CCCN(c3ccn(C)n3)C2=O)o1 (stereo not drawn) | 20.3
60 | CN1CC(=O)N(c2ccccc2)CC12CCN(C(=O)c1cnccn1)C2 (stereo not drawn) | 29.3
61 | O=C(c1cc(C2CC2)[nH]n1)N1CCN(c2nccs2)CC1 | 6.02
62 | CCC(=O)Nc1cc(Br)cn(C)c1=O | 8.92
63 | CC(C)NC(=O)N1CCc2ncc(CN3CCOCC3)n2CC1 | 21.6
64 | CNC(=O)c1ccc(CNc2ccncc2Cl)cc1 | 57.7
65 | CS(=O)(=O)c1ccc(C(=O)N2CCCC(n3ccnc3)C2)cc1 (stereo not drawn) | -9.76
66 | Cc1c(C(=O)N2CCOCC2)n(C)c2ccc(Cl)cc12 | -1.3
67 | CC(C)(C)c1cnc(CNc2cccc(Cn3cnnc3)c2)o1 | -17.6
68 | CNC(=O)[C@@H]1COC[C@H]2CN(C(=O)c3ccc(OC)cc3)C[C@H]21 | -2.03
69 | COc1cccc(CN2CCCC2c2c(C)nn(C)c2C)c1 (stereo not drawn) | -14.8
70 | Cc1noc(C)c1CN1C[C@@H](OCC(=O)N(C)C)[C@H]2OCCC[C@H]21 | 74.8
71 | CCOc1cccc2c1OCC(=O)N(c1ccc3c(c1)OCCO3)C2 | 56.5
72 | CCCN1CCC(CNC(=O)C2(c3ccccc3)CCC2)C1 (stereo not drawn) | 42.9
73 | Cc1cnn(CC2CCCN2C(=O)c2ccc(F)c(F)c2)c1 (stereo not drawn) | -63.3
